Records with an inconclusive call do not appear. Where a call stands in place of a potency, no number is given. Calls of active or inactive are those of the source. Unless noted, calls come from the whole dose curve; as a rule, active = well fitted curve in the direction sought with a large enough effect; inconclusive = small, poorly fitted or top-dose-only effect, or another doubt; inactive = no such curve, though single readings can be large; an effect the other way counts as inactive or inconclusive.
Columns and labels:
[1] = Confirmation and Secondary Assay for Modulators of Hemoglobin Beta Chain Splicing at IVS2 705 locus (AID 930);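 note: HeLa cells stably expressing the EGFP-705 splicing reporter; GFP fluorescence per well restored by corrected splicing of the IVS2-705 intron in EGFP; series mostly up to about 46 µM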
How it was run: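 Read-out: total peak GFP fluorescence per well (488 nm excitation, 500-520 nm emission) by laser-scanning cytometry. Cells: HeLa EGFP-705 splicing reporter, 2 days compound exposure in Optimem/2% FCS.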

[2] = target: Alpha-galactosidase (Coffea arabica) (UniProt Q42656); assay: Counterscreen for Glucocerebrosidase Inhibitors: qHTS Assay for Coffee Bean alpha-Galactosidase at pH 4.5 (AID 957); note: series mostly up to about 77 µM
Sequence of Alpha-galactosidase (Coffea arabica) (Q42656 whole entry, looked up): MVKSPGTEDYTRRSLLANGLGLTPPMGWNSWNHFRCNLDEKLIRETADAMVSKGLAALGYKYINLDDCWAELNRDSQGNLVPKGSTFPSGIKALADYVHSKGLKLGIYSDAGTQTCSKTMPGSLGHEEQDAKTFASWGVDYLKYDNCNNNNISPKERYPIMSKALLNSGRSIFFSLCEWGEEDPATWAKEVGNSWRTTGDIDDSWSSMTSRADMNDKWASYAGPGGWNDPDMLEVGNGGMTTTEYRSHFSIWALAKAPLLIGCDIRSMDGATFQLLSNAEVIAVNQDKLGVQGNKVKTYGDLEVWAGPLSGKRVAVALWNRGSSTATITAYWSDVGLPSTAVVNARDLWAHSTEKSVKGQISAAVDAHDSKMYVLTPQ
How it was run: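 Enzyme is added first (2 nM final), then compounds titrated from 0.7 nM to 77 uM, then 80 uM 4-methylumbelliferyl alpha-D-galactopyranoside; after 20 min at room temperature a pH 10 NaOH/glycine stop precedes fluorescence reading at 365/440 nm.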

[3] = Cell Viability - LYMP2-001 (AID 921); note: series mostly up to about 92 µM; nearly all actives have a fitted effect of over 70% in size
How it was run: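 Cellular ATP loss read by luciferase luminescence after 24 h compound exposure at 37 C in complete medium. LYMP2-001 lymphoblastoid cells, 2500/well; qHTS concentration-response data fitted with Hill equation for AC50.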

[4] = MultiTox-Fluor Cytotoxicity Assay - LYMP1-001 - Dead Cells (AID 946);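 note: cells exposed to compound for 16 h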
How it was run: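 Seed 2500 LYMP1-001 cells/well, incubate 5 hr at 37 C; add compound, 16 hr at 37 C; add MultiTox-Fluor reagent, 60 min RT; read dead-cell fluorescence Ex/Em=485/520. Normalize to DMSO and 15 uM tetraoctylammonium bromide.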

[5] = Cell Viability - LYMP1-002 - Assay at 16 hr (AID 948)
How it was run: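 ATP luminescence (CellTiter-Glo) was measured after 16 hr compound exposure at 37 C of 2500 lymphoblastoid LYMP1-002 cells per well. Concentration-response curves were fitted with the Hill equation to give AC50.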

[6] = MultiTox-Fluor Cytotoxicity Assay - LYMP1-003 - Dead Cells (AID 961);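 note: cells exposed to compound for 16 h at 37 °C; nearly all actives have a fitted effect of over 70% in size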
How it was run: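 LYMP1-003 lymphoblastoid, 2500 cells/well, 5 hr settle then 16 hr cpd at 37 C; MultiTox-Fluor reagent 60 min RT; Ex/Em 485/520 dead-cell signal; norm. DMSO = 0%, 15 uM tetraoctylammonium bromide = 100%; Hill AC50.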

[7] = MultiTox-Fluor Cytotoxicity Assay - LYMP1-003 - Live Cells (AID 962);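 note: cells exposed to compound for 16 hours at 37 °C; cytotoxic hits lower the live-cell protease signal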
How it was run: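 Acute cytotoxicity is scored as a drop in live-cell protease activity in human lymphoblastoid LYMP1-003 cells after 16 hr compound exposure at 37 C. AC50 values come from Hill-equation modelling of concentration-response data.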

[8] = Cell Viability - LYMP1-003 - Assay at 24 hr (AID 963)
How it was run: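 Cytotoxicity is scored as a concentration-dependent fall in ATP-linked luciferase signal in human lymphoblastoid LYMP1-003 cells treated 24 hr at 37 C in complete culture medium.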

[9] = Cell Viability - LYMP1-003 - Assay at 40 hr (AID 964); note: series mostly up to about 92 µM; nearly all actives have a fitted effect of over 60% in size
How it was run: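 Luminescent ATP signal (CellTiter-Glo) served as the viability read-out after 40 hr compound treatment of human lymphoblastoid LYMP1-003 cells at 37 C. Decreases in ATP were fitted with the Hill equation to give AC50.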

[10] = Cell Viability - LYMP2-004 (AID 966); note: nearly all actives have a fitted effect of over 65% in size
How it was run: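 qHTS cytotoxicity: human lymphoblastoid line, 24 hr compound treatment, 37 C, complete medium. Viability read as cellular ATP via luciferase luminescence; tetraoctylammonium bromide served as positive control.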

[11] = Cell Viability - LYMP2-005 (AID 967); note: series mostly up to about 92 µM
How it was run: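 LYMP2-005 human lymphoblastoid cells (2500/well) were treated with compounds for 24 h at 37 C. Intracellular ATP was then measured by CellTiter-Glo luminescence after 30 min at room temperature. AC50 values came from Hill-equation fits of qHTS concentration-response data.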

[12] = Cell Viability - LYMP2-009 (AID 968); note: series mostly up to about 92 µM; nearly all actives have a fitted effect of over 55% in size
[13] = Cell Viability - LYMP2-011 (AID 969); note: nearly all actives have a fitted effect of over 60% in size
How it was run: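 In this qHTS cytotoxicity format, compounds are tested across concentrations on human lymphoblastoid cells in complete medium for 24 hours at 37 C. Viability is taken as cellular ATP measured by luciferase luminescence.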

[14] = MultiTox-Fluor Cytotoxicity Assay - LYMP1-001 - Live Cells (AID 947)
[15] = target: Muscarinic acetylcholine receptor M1 (Rattus norvegicus) (UniProt P08482); assay: qHTS Assay for Antagonists of Acetylcholine Muscarinic M1 Receptor: Kinetic Measurement of Intracellular Calcium Response (AID 943); note: nearly all actives have a fitted effect of over 75% in size; note: potency is the fitted concentration of half-maximal effect
Sequence of Muscarinic acetylcholine receptor M1 (Rattus norvegicus) (P08482 whole entry, looked up): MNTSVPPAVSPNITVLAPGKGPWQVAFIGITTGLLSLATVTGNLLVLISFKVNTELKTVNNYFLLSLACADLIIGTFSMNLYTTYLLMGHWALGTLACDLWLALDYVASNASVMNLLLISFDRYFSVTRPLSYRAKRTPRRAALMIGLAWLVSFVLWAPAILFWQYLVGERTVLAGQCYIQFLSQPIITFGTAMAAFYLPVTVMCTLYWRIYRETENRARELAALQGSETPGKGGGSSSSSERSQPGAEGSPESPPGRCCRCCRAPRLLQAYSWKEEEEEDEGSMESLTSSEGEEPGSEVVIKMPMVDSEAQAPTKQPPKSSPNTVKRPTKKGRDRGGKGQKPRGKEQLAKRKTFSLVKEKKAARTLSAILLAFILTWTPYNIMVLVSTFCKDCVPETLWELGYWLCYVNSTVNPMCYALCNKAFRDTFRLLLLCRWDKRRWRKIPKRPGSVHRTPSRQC
How it was run: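 Antagonism is measured as inhibition of the carbachol-evoked calcium rise in CHO cells transfected with rat M1. Cells are dye-loaded, exposed to compound for 10 min, then stimulated with 100 nM carbachol (EC80).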

[16] = target: Muscarinic acetylcholine receptor M1 (Rattus norvegicus) (UniProt P08482); assay: qHTS Assay for Antagonists of Acetylcholine Muscarinic M1 Receptor: Measurement of IP-One Response (AID 944); note: nearly all actives have a fitted effect of over 75% in size; note: potency is the fitted concentration of half-maximal effect
How it was run: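 Antagonist mode with rat M1 receptor transfected into CHO cells. Compound is added first for 10 min, carbachol at its EC80 follows for 30 min, and lysis reagents then allow TR-FRET detection of accumulated IP1.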

[17] = target: Pyruvate kinase (Leishmania mexicana) (UniProt Q27686); assay: qHTS Validation Assay for Inhibitors of Leishmania Mexicana Pyruvate Kinase (AID 945)
Sequence of Pyruvate kinase (Leishmania mexicana) (Q27686 2-499 E452W): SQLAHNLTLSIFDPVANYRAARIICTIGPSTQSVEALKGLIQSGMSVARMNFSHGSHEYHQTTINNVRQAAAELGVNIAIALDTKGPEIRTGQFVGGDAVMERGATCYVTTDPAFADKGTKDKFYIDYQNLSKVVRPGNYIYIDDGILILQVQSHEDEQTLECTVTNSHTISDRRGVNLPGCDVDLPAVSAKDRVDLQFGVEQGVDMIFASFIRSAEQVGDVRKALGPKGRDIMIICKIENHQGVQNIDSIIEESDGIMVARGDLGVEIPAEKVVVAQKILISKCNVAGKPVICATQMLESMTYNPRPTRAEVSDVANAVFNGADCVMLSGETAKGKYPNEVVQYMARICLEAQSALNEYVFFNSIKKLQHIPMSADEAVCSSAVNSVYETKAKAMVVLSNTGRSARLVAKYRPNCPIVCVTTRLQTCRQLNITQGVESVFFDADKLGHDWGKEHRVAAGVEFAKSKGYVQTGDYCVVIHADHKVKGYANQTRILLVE
How it was run: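 Luminescent ATP detection (PKLight) after a 1 h room-temperature reaction of 0.2 nM LmPYK E451W mutant with 0.5 mM PEP and 0.1 mM ADP at pH 7.2. Activity is normalized to DMSO-only control wells.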

[18] = target: Pyruvate kinase PKM (Homo sapiens) (UniProt P14618); assay: qHTS Assay for Activators of Human Muscle Pyruvate Kinase (AID 954; active = well fitted curve in the direction sought with a large enough effect, not every such curve was filed as active)
Sequence of Pyruvate kinase PKM (Homo sapiens) (P14618 whole entry, looked up): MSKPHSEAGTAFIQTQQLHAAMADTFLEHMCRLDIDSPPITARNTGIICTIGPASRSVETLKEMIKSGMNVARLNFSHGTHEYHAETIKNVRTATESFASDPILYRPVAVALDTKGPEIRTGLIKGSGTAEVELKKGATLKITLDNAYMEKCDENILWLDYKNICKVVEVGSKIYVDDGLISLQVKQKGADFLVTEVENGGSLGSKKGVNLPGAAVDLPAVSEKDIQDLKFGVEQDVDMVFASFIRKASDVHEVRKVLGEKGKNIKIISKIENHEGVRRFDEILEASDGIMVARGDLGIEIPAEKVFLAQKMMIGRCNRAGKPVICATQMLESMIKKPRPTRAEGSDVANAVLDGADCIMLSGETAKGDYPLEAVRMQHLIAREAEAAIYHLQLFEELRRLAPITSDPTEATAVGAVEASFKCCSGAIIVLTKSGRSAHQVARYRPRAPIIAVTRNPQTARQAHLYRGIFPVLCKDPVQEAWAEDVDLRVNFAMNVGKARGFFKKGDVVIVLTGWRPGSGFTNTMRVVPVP
How it was run: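 PKM2, human, >95% pure, 0.1 nM; PEP 0.5 mM (Km), ADP 0.1 mM; 50 mM imidazole pH 7.2, 50 mM KCl, 0.01% Tween 20, 0.05% BSA; 1 h RT; luciferase luminescence readout.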

In the case of `C#CC1(O)CCC2C3CCC4=CC(=O)CCC4(C)C3CCC21C` (centres undefined), the outcome [1] is reported as “inactive”.
With `CCOC(=O)C1=C[C@@]2(CC)CCCN3CCc4c(n1c1ccccc41)[C@H]32` the outcome [2] was “inactive”.
For `CC(=O)Oc1ccccc1C(=O)O`, the outcome [2] was “inactive”.
With `OCCCBr` the Potency [3] was “inactive”, the outcome [4] was “inactive” and the Potency [5] was “inactive”. The Potency [6] was “inactive”, the Potency [7] was “inactive” and the Potency [8] was “inactive”. The Potency [9] was “inactive”, the Potency [10] was “inactive” and the outcome [11] was “inactive”. For the same compound, the Potency [12] was “inactive” and the Potency [13] was “inactive”.
In the case of `Cc1cccc(C#Cc2ccccc2)n1`, the outcome [2] is reported as “inactive”.
For `CCCCCCCCc1ccc(O)cc1`, the Potency [3] was “inactive”, the outcome [4] was “inactive” and the Potency [14] was “inactive”. For the same compound, the Potency [5] was “inactive”, the Potency [6] was “inactive” and the Potency [7] was “inactive”. The Potency [8] was “inactive”, the Potency [10] was “inactive” and the outcome [11] was “inactive”. The Potency [12] was “inactive” and the Potency [13] was “inactive”.
In the case of `c1ccc(CCCN2CCN(CCOC(c3ccccc3)c3ccccc3)CC2)cc1`, the Potency [15] is reported as 0.891 µM (active), the Potency [16] is reported as 8.91 µM (active) and the outcome [17] is reported as “inactive”. The outcome [18] was “inactive” and the outcome [2] was “inactive”.
For `Nc1ccc(Sc2ccc(N)cc2)cc1`, the Potency [3] was “inactive”, the outcome [4] was “inactive” and the Potency [14] was “inactive”. For the same compound, the Potency [5] was “inactive”, the Potency [6] was “inactive” and the Potency [7] was “inactive”. For the same compound, the Potency [8] was “inactive”, the Potency [9] was “inactive” and the Potency [10] was “inactive”. For the same compound, the outcome [11] was “inactive”, the Potency [12] was “inactive” and the Potency [13] was “inactive”.
For `CCc1c(C)[nH]c2c1C(=O)C(CN1CCOCC1)CC2` (centres undefined), the outcome [2] was “inactive”.
For `Nc1ccc(Cl)cc1`, the Potency [3] was “inactive”, the outcome [4] was “inactive” and the Potency [14] was “inactive”. For the same compound, the Potency [5] was “inactive”, the Potency [6] was “inactive” and the Potency [7] was “inactive”. For the same compound, the Potency [8] was “inactive”, the Potency [9] was “inactive” and the Potency [10] was “inactive”. For the same compound, the outcome [11] was “inactive”, the Potency [12] was “inactive” and the Potency [13] was “inactive”.
In the case of `CCC(=O)OC1CCC2C3CCC4=CC(=O)CC[C@@]4(C)C3CC[C@]12C` (some centres undefined), the outcome [1] is reported as “inactive”.
In the case of `C[C@]12C[C@H](O)[C@H]3[C@@H](CCC4=CC(=O)CC[C@@]43C)[C@@H]1CC[C@@H]2C(=O)CO`, the outcome [2] is reported as “inactive”.
For `C#CCOC(=O)C1=CCCN(C)C1`, the Potency [15] was “inactive”, the Potency [16] was “inactive” and the outcome [17] was “inactive”. For the same compound, the outcome [18] was “inactive” and the outcome [2] was “inactive”.
For `Nc1ccc(Cl)cc1N`, the outcome [4] was “inactive”, the Potency [14] was “inactive” and the Potency [5] was “inactive”. For the same compound, the Potency [6] was “inactive”, the Potency [7] was “inactive” and the Potency [8] was “inactive”. For the same compound, the Potency [9] was “inactive”, the outcome [11] was “inactive” and the Potency [12] was “inactive”. The Potency [13] was “inactive”.
For `CS(=O)(=O)Nc1ccc([N+](=O)[O-])cc1Oc1ccccc1`, the outcome [2] was “inactive”.
For `C1CCC(NC2CCCCC2)CC1`, the Potency [3] was “inactive”, the outcome [4] was “inactive” and the Potency [14] was “inactive”. The Potency [5] was “inactive”, the Potency [6] was “inactive” and the Potency [7] was “inactive”. The Potency [8] was “inactive”, the Potency [9] was “inactive” and the Potency [10] was “inactive”. For the same compound, the outcome [11] was “inactive”, the Potency [12] was “inactive” and the Potency [13] was “inactive”.
In the case of `NCCS`, the outcome [2] is reported as “inactive”.
In the case of `CN(C)[C@@H]1C(=O)C(C(N)=O)=C(O)[C@@]2(O)C(=O)C3=C(O)c4c(O)cccc4[C@@](C)(O)[C@H]3[C@H](O)[C@@H]12`, the outcome [4] is reported as “inactive”, the Potency [14] is reported as “inactive” and the Potency [5] is reported as “inactive”. For the same compound, the Potency [6] was “inactive”, the Potency [7] was “inactive” and the Potency [8] was “inactive”. The Potency [9] was “inactive”, the Potency [10] was “inactive” and the outcome [11] was “inactive”. For the same compound, the Potency [12] was “inactive” and the Potency [13] was “inactive”.
With `O=[N+]([O-])c1cc([N+](=O)[O-])c2ccccc2c1` the Potency [3] was “inactive”, the outcome [4] was “inactive” and the Potency [14] was “inactive”. For the same compound, the Potency [5] was “inactive”, the Potency [6] was “inactive” and the Potency [7] was “inactive”. For the same compound, the Potency [8] was “inactive”, the Potency [9] was “inactive” and the Potency [10] was “inactive”. The outcome [11] was “inactive”, the Potency [12] was “inactive” and the Potency [13] was “inactive”.
In the case of `CCCCCCCCCCCCCCCC[N+](C)(C)C`, the outcome [1] is reported as “inactive”.
In the case of `c1ccc2sc(C3(N4CCCCC4)CCCCC3)cc2c1`, the Potency [16] is reported as “inactive”, the outcome [17] is reported as “inactive” and the outcome [18] is reported as “inactive”. For the same compound, the outcome [2] was “inactive”.
With `CCCCc1ccc(C(=O)O)nc1` the Potency [16] was “inactive”, the outcome [17] was “inactive” and the outcome [18] was “inactive”. For the same compound, the outcome [2] was “inactive”.
